Here are results for 7 molecules from PubChem BioAssay (Tox21).

SMILES strings stand for the structures. Several values for one entry are separate records, joined by “and”; a condition that tells them apart may be missing. Identical values can stand only once. Results filed as inconclusive are left out. Where a structure was tested more than once in an assay, its records may differ in their call. Activity calls are given as the source filed them. Unless noted, calls come from the whole dose curve; as a rule, active = well fitted curve in the direction sought with a large enough effect in the repeat runs; inconclusive = weak or mixed curves; inactive = no such curve, though single readings can be large; an effect the other way counts as inactive or inconclusive.

For experiment [1], the target named is Luciferin 4-monooxygenase (Photinus pyralis) (UniProt P08659). Kind of experiment: qHTS assay to identify small molecule inhibitors of firefly luciferase (AID 1224835). Note: nearly all actives have a fitted effect of over 25% in size. Note: potency is the fitted concentration of half-maximal effect. A digest of the protocol: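 Quantitative HTS format; KM concentrations of both substrates. Purified P. pyralis FLuc activity quantified from luminescence images.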
On the technique in general: qHTS replaces the single test concentration by a dilution series.

Experiment [2] in a line: qHTS assay to identify small molecule agonists of the constitutive androstane receptor (CAR) signaling pathway - cell viability counter screen (AID 1224836). Note: nearly all actives have a fitted effect of over 45% in size. A digest of the protocol:
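HepG2-CYP2B6-hCAR, 2500 cells/well, 4 h pre-incubation; cpd 15 conc + PK11195 0.75 uM final; 23 h, 37 C/5% CO2; CellTiter-Fluor, fluorescence.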

Experiment [3] is described as follows: qHTS assay to identify small molecule antagonists of the constitutive androstane receptor (CAR) signaling pathway - cell viability counter screen (AID 1224837). Note: nearly all actives have a fitted effect of over 45% in size. A digest of the protocol:
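Using CellTiter-Fluor, viability is scored in HepG2 cells stably carrying hCAR and a 2.2kb CYP2B6 reporter after 23 hr compound exposure across 15 concentrations, with CITCO present at 50 nM.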

The target in experiment [4] is Nuclear receptor subfamily 1 group I member 3 (Homo sapiens) (UniProt Q14994). The experiment in a line: qHTS assay to identify small molecule antagonists of the constitutive androstane receptor (CAR) signaling pathway (AID 1224838).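 Note: HepG2 cells stably expressing hCAR with CYP2B6 luciferase reporter stimulated by CITCO; nearly all actives have a fitted effect of over 40% in size.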 Note: potency is the fitted concentration of half-maximal effect. A digest of the protocol:
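Reporter luminescence was quantified after 24 h exposure of hCAR/CYP2B6-2.2kb double-stable HepG2 cells to compounds at 15 concentrations in the presence of 50 nM CITCO final.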

Experiment [5] has the same target. Kind of experiment: qHTS assay to identify small molecule agonists of the constitutive androstane receptor (CAR) signaling pathway (AID 1224839).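 For activation: HepG2 cells stably carrying human CAR and a CYP2B6 luciferase reporter.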 Note: nearly all actives have a fitted effect of over 15% in size. Note: potency is the fitted concentration of half-maximal effect. The method in brief:
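HepG2-CYP2B6-hCAR cells, 2500/well, 4 h pre-incubation; compounds 15 conc.; PK11195 0.75 uM final; 24 h, 37 C/5% CO2; ONE-Glo luciferase read.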

A short description of experiment [6]: qHTS assay to identify small molecule antagonists of the estrogen related receptor signaling pathway with the pleiotropic PPARgamma coactivator (PGC) from Tox21 10K library - cell viability counter screen (AID 1224840; active = well fitted cell-killing curve with a large enough effect in the repeat runs, not every such curve was filed as active; note: nearly all actives have a fitted effect of over 40% in size). The method in brief:
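Here the PGC/ERR cells serve as a cytotoxicity control: they are exposed to compounds for 17.5 hours at 37 C, and live-cell signal is quantified using CellTiter-Fluor fluorescence.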

Experiment [7] is described as follows: qHTS assay to identify small molecule antagonists of the estrogen related receptor signaling pathway with the pleiotropic PPARgamma coactivator (PGC) from Tox21 10K library (AID 1224841; call rule not given here; note: actives are mostly falling curves and most rising ones were filed inactive; nearly all actives have a fitted effect of over 50% in size). The method in brief: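 Each well held 2,000 PGC/ERR cells, pre-incubated six hours (37 C, 5% CO2). Test substances in DMSO were added by pin tool and left for 18 h at 37 C before luciferase detection by One-Glo.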

Experiment [8] in a line: qHTS assay to identify small molecule agonists of the estrogen related receptor signaling pathway with the pleiotropic PPARgamma coactivator (PGC) from Tox21 10K library (AID 1224842). Note: nearly all actives have a fitted effect of over 15% in size. The method in brief:
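PGC/ERR reporter cells (NTP line) were seeded 2,000 per well, rested 6 h at 37 C/5% CO2, then pin-dosed with compounds in DMSO for 18 h at 37 C; luciferase read by One-Glo luminescence after 30 min at room temperature.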

The target in experiment [9] is Thyrotropin receptor (Homo sapiens) (UniProt P16473). Kind of experiment: qHTS assay to identify small molecule agonists of the thyroid stimulating hormone receptor (TSHR) signaling pathway (AID 1224843; calls by dose curve; note: nearly all actives have a fitted effect of over 45% in size). The method in brief:
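TSHR-expressing HEK293 cells (800 per well) were exposed to compounds for 30 min at room temperature. cAMP was then detected by HTRF competition with cAMP-d2 and anti-cAMP cryptate, read after 1 h at room temperature. Fifteen concentrations, triplicate.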

A short description of experiment [10]: qHTS assay to identify small molecule agonists of the hypoxia (HIF-1) signaling pathway - cell viability counter screen (AID 1224844; calls by dose curve; note: nearly all actives have a fitted effect of over 50% in size; note: potency is the fitted concentration of half-maximal effect). A digest of the protocol:
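Multiplexed with the HRE beta-lactamase assay, this viability read used CellTiter-Glo luminescence (30 min, RT) on HRE-bla ME-180 cells treated 17 hrs with compounds in 0.5% dialyzed FBS medium.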

The nature of experiment [11]: qHTS assay to identify small molecule agonists of H2AX (AID 1224845; active = well fitted activation curve with a large enough effect in the signal ratio in the repeat runs, not every such curve was filed as active; the % refers to the signal ratio). A digest of the protocol:
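Wild-type CHO-K1 cells plated overnight, then exposed 3 hr at 37C to compounds at 15 concentrations (0.76% DMSO). Lysed, then HTRF anti-pH2AX(S139)-cryptate/anti-H2AX-d2 detection after 24 hr at room temperature; emissions 665 and 620 nm.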

Experiment [12] can be described thus: qHTS assay to identify small molecule agonists of the hypoxia (HIF-1) signaling pathway (AID 1224846; active = well fitted activation curve with a large enough effect in the signal ratio in the repeat runs, not every such curve was filed as active; the % refers to the signal ratio). A digest of the protocol: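 Hypoxia-pathway activation was scored as increased beta-lactamase from an HRE-controlled reporter in ME-180 cells; plated at 2,000 cells per well with 0.5% dialyzed FBS, they were exposed 17 hrs to compounds and then given CCF4-AM.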

A short description of experiment [13]: qHTS assay to identify small molecule agonists of H2AX - cell viability counter screen (AID 1224847; calls by dose curve; note: top concentration of the series differs between compounds; nearly all actives have a fitted effect of over 30% in size). The method in brief:
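Cells plated first: CHO-K1, 1000 per well in 10% FBS medium, incubated overnight at 37C. Then 15-point compound titration added (final DMSO 0.76%) for 3 hr. Finally CellTiter-Glo added and luminescence read.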

Experiment [14] is described as follows: qHTS assay to identify small molecule antagonists of the estrogen related receptor (ERR) signaling pathway from Tox21 library (AID 1224848). Note: nearly all actives have a fitted effect of over 50% in size. Note: potency is the fitted concentration of half-maximal effect. A digest of the protocol: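 Cells: ERR line, 2,000/well; 6 h preincubation 37 C/5% CO2. Cpd in DMSO via pin tool; 18 h, 37 C. ONE-Glo, 30 min RT, luminescence.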
A short description of experiment [15]: qHTS assay to identify small molecule agonists of the estrogen related receptor (ERR) signaling pathway from Tox21 library (AID 1224849; calls by dose curve; note: nearly all actives have a fitted effect of over 15% in size). The conditions noted are these: ERR reporter cell line, ONE-Glo luciferase, 18 h. A digest of the protocol:
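Six hours post-seeding at 37 C/5% CO2, ERR cells receive DMSO-solubilised compounds; after 18 h at 37 C, ONE-Glo reagent is applied and luminescence recorded.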

A short description of experiment [16]: qHTS RealTime-Glo MT Cell Viability Assay in HepG2 cells - 24 hour (AID 1224867). Note: nearly all actives have a fitted effect of over 50% in size. A digest of the protocol: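 qHTS, HepG2, 600 cells/well, RealTime-Glo (NanoLuc + prosubstrate) added with cells; 5 h preincubation; DMSO compound addition; 37 C; luminescence at 0/8/16/24/32/40 h.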
Experiment [17] can be described thus: qHTS RealTime-Glo MT Cell Viability Assay in HEK293 cells - 32 hour (AID 1224868). Note: nearly all actives have a fitted effect of over 50% in size. Note: potency is the fitted concentration of half-maximal effect. A digest of the protocol: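 Assay medium contained NanoLuc luciferase plus cell-permeant prosubstrate, added with HEK293 cells at 600 cells/well. After 5 h at 37 C/5% CO2 compounds were added; plates stayed at 37 C for 40 h with serial luminescence reads.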
Experiment [18] in a line: A CellTox Green Cytotoxicity Assay to monitor cytotoxicity in HEK293 cells - 0 hour (AID 1224869). Note: nearly all actives have a fitted effect of over 50% in size. A digest of the protocol:
(§1)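 Seeding of HEK293 cells together with cytotoxicity dye preceded a 5 h incubation at 37 C/5% CO2. Test compounds in DMSO were then added and fluorescence monitored across 40 h.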

Experiment [19] can be described thus: A CellTox Green Cytotoxicity Assay to monitor cytotoxicity in HEK293 cells - 40 hour (AID 1224871). Note: nearly all actives have a fitted effect of over 45% in size. Note: potency is the fitted concentration of half-maximal effect. A digest of the protocol: as §1
The nature of experiment [20]: qHTS RealTime-Glo MT Cell Viability Assay in HepG2 cells - 40 hour (AID 1224870). Note: nearly all actives have a fitted effect of over 50% in size. The method in brief:
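HepG2 cells mixed with RealTime-Glo MT reagents (NanoLuc plus cell-permeant prosubstrate) were seeded at 600 cells/well, incubated 5 h at 37 C/5% CO2, then pinned with compounds in DMSO; nonlytic luminescence tracked viability during 40 h treatment.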
% is set by controls: 0 for no effect and ±100 for the full control effect.

Sequence of Luciferin 4-monooxygenase (Photinus pyralis) (P08659 whole entry, looked up): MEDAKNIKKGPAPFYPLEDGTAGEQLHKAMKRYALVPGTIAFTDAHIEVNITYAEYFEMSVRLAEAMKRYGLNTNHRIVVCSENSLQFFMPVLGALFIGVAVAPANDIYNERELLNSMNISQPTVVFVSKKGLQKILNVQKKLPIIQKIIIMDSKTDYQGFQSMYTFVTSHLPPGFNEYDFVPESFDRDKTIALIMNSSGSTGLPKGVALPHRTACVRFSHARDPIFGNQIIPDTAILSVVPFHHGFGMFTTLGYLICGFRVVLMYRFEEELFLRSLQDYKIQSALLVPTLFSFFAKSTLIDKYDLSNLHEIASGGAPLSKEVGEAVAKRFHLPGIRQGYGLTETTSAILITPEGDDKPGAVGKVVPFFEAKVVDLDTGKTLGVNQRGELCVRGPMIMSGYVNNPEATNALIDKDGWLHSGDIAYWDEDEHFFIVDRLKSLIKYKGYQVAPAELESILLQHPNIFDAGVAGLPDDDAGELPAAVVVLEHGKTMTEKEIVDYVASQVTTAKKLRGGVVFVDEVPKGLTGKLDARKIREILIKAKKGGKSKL
Sequence of Thyrotropin receptor (Homo sapiens) (P16473 whole entry, looked up): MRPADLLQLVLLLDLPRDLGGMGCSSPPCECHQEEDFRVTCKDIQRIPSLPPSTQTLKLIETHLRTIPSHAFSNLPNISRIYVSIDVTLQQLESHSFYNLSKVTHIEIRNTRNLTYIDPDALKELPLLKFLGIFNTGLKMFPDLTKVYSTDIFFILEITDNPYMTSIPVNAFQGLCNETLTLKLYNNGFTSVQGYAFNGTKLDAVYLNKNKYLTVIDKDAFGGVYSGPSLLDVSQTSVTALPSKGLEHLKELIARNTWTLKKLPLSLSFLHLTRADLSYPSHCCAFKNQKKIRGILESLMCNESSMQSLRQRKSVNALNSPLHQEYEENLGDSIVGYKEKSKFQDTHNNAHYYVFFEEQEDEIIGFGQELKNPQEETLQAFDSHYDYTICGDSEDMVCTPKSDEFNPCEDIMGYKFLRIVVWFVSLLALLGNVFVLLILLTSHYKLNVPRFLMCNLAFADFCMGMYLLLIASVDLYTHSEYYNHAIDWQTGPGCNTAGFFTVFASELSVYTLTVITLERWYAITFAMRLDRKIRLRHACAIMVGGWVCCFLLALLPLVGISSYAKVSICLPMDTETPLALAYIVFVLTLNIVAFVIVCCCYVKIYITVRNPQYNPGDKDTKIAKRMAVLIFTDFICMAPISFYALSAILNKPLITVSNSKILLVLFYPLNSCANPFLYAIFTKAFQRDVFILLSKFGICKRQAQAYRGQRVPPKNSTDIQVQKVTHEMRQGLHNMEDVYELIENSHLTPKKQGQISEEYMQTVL
Sequence of Nuclear receptor subfamily 1 group I member 3 (Homo sapiens) (Q14994 whole entry, looked up): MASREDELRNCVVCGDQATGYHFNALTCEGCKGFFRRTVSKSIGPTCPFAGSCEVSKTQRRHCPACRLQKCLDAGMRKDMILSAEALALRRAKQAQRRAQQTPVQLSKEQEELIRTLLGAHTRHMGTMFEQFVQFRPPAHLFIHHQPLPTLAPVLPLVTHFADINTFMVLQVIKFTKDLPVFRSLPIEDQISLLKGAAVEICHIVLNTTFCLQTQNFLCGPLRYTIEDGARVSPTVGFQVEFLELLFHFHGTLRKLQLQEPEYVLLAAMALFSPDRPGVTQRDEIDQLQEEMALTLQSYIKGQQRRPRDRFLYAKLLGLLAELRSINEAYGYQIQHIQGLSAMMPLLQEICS

Turning to `OC[C@@H](O)[C@@H](O[C@@H]1O[C@H](CO)[C@H](O)[C@H](O)[C@H]1O)[C@H](O)[C@@H](O)CO`, the Potency result in experiment [1], in experiment [2], in experiment [3], in experiment [4], in experiment [5] and in experiment [6] was “inactive” each time. Further, the Potency entry in experiment [7], in experiment [8], in experiment [9], in experiment [10], in experiment [11] and in experiment [13] was “inactive” throughout. Also, the Potency result in experiment [14], in experiment [16], in [17], in [18] and in [19] was “inactive” throughout. For the same molecule, the call in [12] was inactive. For the same molecule, the activity change, positive = activation in experiment [15] (at 42.5 µM (top of the series)) was 4.37% (inactive); in [15] (at 92.4 µM (top of the series)) it was 5.88% (inactive).
As to `Cc1ccc(C(C)(C)C)c(O)c1`, the Potency result in [1], in experiment [2], in [3], in [5], in [6] and in experiment [7] was “inactive” each time. In addition, the Potency result in experiment [8], in experiment [10], in experiment [11], in [16], in experiment [17] and in experiment [18] was “inactive” each time. In addition, the Potency result in experiment [20] was “inactive”. The Potency in [4] was 59.1 µM (active); in experiment [19] it was 23.8 µM (active) and 24.5 µM (active). In experiment [12], the molecule was classed as inactive. In experiment [15] (at 92.4 µM (top of the series)), the activity change, positive = activation was -17.4% (inactive) and -15.2% (inactive).
In the case of `Cc1ccc(S(=O)(=O)O)cc1C`, the Potency entry in experiment [1], in experiment [2], in [3], in experiment [4], in [5] and in [6] was “inactive” throughout. For the same molecule, the Potency result in [9], in experiment [10], in [11], in [13], in experiment [16] and in experiment [17] was “inactive” each time. The Potency entry in experiment [18], in experiment [20] and in experiment [19] was “inactive” each time. Besides, the molecule was classed as inactive in experiment [12].
Regarding `C[C@]12CC[C@@H]3c4ccc(O)cc4CC[C@H]3[C@@H]1CC[C@@H]2O`, the Potency in experiment [1] was 39.8 µM (active) and 79.6 µM (active); in experiment [5], 9.67 µM (active) and 10.9 µM (active); in [14], 27.3 µM (active) and 34.4 µM (active); in experiment [17], 17.3 µM (active) and 21.9 µM (active). In addition, the Potency result in experiment [2], in experiment [3], in experiment [4], in experiment [6], in experiment [8] and in [10] was “inactive” in each case. In addition, the Potency entry in experiment [11], in [13], in experiment [16], in experiment [18], in experiment [20] and in experiment [19] was “inactive” each time. The activity change, positive = activation in experiment [15] (at 92.4 µM (top of the series)) is -53.8% (inactive) and -42.2% (inactive).
Take `CC(C)(C)c1cccc(C(C)(C)C)c1O`: the Potency entry in [1], in [2], in experiment [3], in experiment [4], in [5] and in experiment [6] was “inactive” in each case. The Potency entry in experiment [9], in experiment [11], in [16] and in experiment [18] was “inactive” in each case. The Potency in experiment [10] was 53.7 µM (active) and inactive; in [17], 24 µM (active) and inactive; in experiment [19] it was 47.9 µM (active) and inactive. In addition, the molecule was called inactive in experiment [12].
Turning to `CCCCCCCCCCCCCO`, in experiment [1], the Potency was 82.5 µM (active). The Potency result in experiment [2], in [3], in [4], in experiment [5], in experiment [6] and in [7] was “inactive” each time. The Potency entry in experiment [8], in [10], in [11], in [13], in experiment [14] and in experiment [16] was “inactive” each time. Moreover, the Potency entry in [17], in experiment [18] and in experiment [19] was “inactive” each time. In [12], the molecule was classed as inactive. In addition, the activity change, positive = activation in experiment [15] (at 92.4 µM (top of the series)) was 0.0318% (inactive) and 3.04% (inactive).
As for `COC(=O)c1ccc(C)cc1`, the Potency result in [1], in experiment [2], in experiment [3], in [4], in [5] and in experiment [6] was “inactive” in each case. Besides, the Potency result in [9], in experiment [10], in [11], in experiment [16], in experiment [17] and in experiment [18] was “inactive” each time. The Potency entry in experiment [19] was “inactive”. In addition, the outcome in [12] was inactive.
